{"source": "PubChem BioAssay (NCATS)", "note": "Calls of active or inactive are those of the source. No rule for the calls is given here. Potency is read from the fitted curve at half-maximal effect.", "data": [{"system": "HIV-1 nucleocapsid protein NCp7 (binding to TG oligonucleotide)", "experiment": "HIV Nucleocapsid (AID 346);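 also: potency is for inhibitors that block NC binding and lower polarization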", "conditions": "HIV-1 NC / fluorescein-TGTGTGTG probe, fluorescence polarization", "outline": "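Reagents dispensed (10 nM TG4xF, 100 nM HIV-1 NC), plates spun, compounds pin-transferred, then incubated 1 hr at room temperature before FP imaging. Buffer: Hepes pH 7.5, 250mM NaCl, 1uM ZnCl2, 100 uM TCEP, 5 mM 2-mercaptoethanol.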", "values": [{"smiles": "N#CCCn1c(=O)c(-c2ccccc2)nc2cnc(OCc3ccccc3)nc21", "Potency": "> 20 µM (inactive)"}, {"smiles": "CN1CCN(c2ncncc2-c2cccnc2)CC1", "Potency": "> 20 µM (inactive)"}, {"smiles": "COCCn1c(=O)cnc2cnc(N3CCN(C)CC3)nc21", "Potency": "> 20 µM (inactive)"}, {"smiles": "O=c1cnc2cnc(Oc3cccc(Cl)c3)nc2n1C[C@H]1CCCO1", "Potency": "> 20 µM (inactive)"}, {"smiles": "O=c1c(-c2ccccc2)nc2cnc(N3CCNCC3)nc2n1-c1ccccc1", "Potency": "> 20 µM (inactive)"}, {"smiles": "COc1ccccc1-c1nc(N(C)C)c2ccccc2n1", "Potency": "> 20 µM (inactive)"}, {"smiles": "O=C(c1ccco1)N1CCC[C@@]2(CCN(c3cccc(-c4ccccc4)c3)C2)C1", "Potency": "> 20 µM (inactive)"}, {"smiles": "COc1ccc(-c2nc3cnc(N4CCOCC4)nc3n(C)c2=O)cc1", "Potency": "> 20 µM (inactive)"}, {"smiles": "Cc1noc(C)c1-c1cc(Nc2ccc(F)cc2)ncn1", "Potency": "> 20 µM (inactive)"}, {"smiles": "CN1CCN(c2ncnc3ccc(-c4ccccc4C#N)cc23)CC1", "Potency": "> 20 µM (inactive)"}, {"smiles": "COc1cccc(-c2ccc3ncnc(N4CCNCC4)c3c2)c1", "Potency": "> 20 µM (inactive)"}, {"smiles": "Cn1cc(-c2nc3cnc(Oc4cccc(Cl)c4)nc3n(C3CC3)c2=O)c2ccccc21", "Potency": "> 20 µM (inactive)"}, {"smiles": "Cc1ccccc1-c1cncnc1N1CCNCC1", "Potency": "> 20 µM (inactive)"}, {"smiles": "O=c1c(-c2cccs2)nc2cncnc2n1Cc1ccccc1", "Potency": "> 20 µM (inactive)"}, {"smiles": "Cn1cccc1C(=O)N1CCC[C@@]2(CCN(c3ncccn3)C2)C1", "Potency": "> 20 µM (inactive)"}, {"smiles": "COc1cccc(Cn2c(=O)c(-c3ccccc3)nc3cncnc32)c1", "Potency": "> 20 µM (inactive)"}, {"smiles": "COCCn1c(=O)c(-c2cccc(C#N)c2)nc2cnc(Oc3cccc(Cl)c3)nc21", "Potency": "> 20 µM (inactive)"}, {"smiles": "COc1ccc(CNc2ncnc3ccc(-c4cccnc4)cc23)c(OC)c1", "Potency": "> 20 µM (inactive)"}, {"smiles": "N#Cc1ccc(CN2CC3(CCN(C(=O)c4ccncc4)CC3)C2)cc1", "Potency": "> 20 µM (inactive)"}, {"smiles": "COc1ccc(CNc2cc(-c3ccccc3C)ncn2)c(OC)c1", "Potency": "> 20 µM (inactive)"}, {"smiles": "COc1ccc(NC(=O)N2CCC3(CC2)CCN(C(=O)c2cnccn2)CC3)cc1", "Potency": "> 20 µM (inactive)"}, {"smiles": "O=C(c1cnccn1)N1CCC[C@@]2(CCN(c3ccccn3)C2)C1", "Potency": "> 20 µM (inactive)"}, {"smiles": "COc1ccc(C(=O)N2CCC3(CC2)CN(c2cccc(-c4ccccc4)c2)C3)cc1", "Potency": "> 20 µM (inactive)"}, {"smiles": "CC(=O)N1CCC2(CCCN(C(=O)Nc3cccc(C#N)c3)C2)CC1", "Potency": "> 20 µM (inactive)"}, {"smiles": "COc1cccc(Nc2ncc3nc(C)c(=O)n(Cc4cccs4)c3n2)c1", "Potency": "> 4 µM (inactive)"}, {"smiles": "COc1ccc(C(=O)N2CCC3(CCN(Cc4ccccc4OC)CC3)CC2)cc1", "Potency": "> 20 µM (inactive)"}, {"smiles": "O=C(c1cccc(F)c1)N1CCC[C@@]2(CCN(c3cccc(-c4ccccc4)c3)C2)C1", "Potency": "> 20 µM (inactive)"}, {"smiles": "COCCn1c(=O)c(-c2cccc(Cl)c2)nc2cncnc21", "Potency": "> 20 µM (inactive)"}, {"smiles": "COc1cccc(-c2cc(N(C)Cc3ccco3)ncn2)c1", "Potency": "> 20 µM (inactive)"}, {"smiles": "CS(=O)(=O)N1CCC2(CCN(c3ccccn3)CC2)CC1", "Potency": "> 20 µM (inactive)"}, {"smiles": "COC(=O)N1CCC2(CCCN(Cc3ccc(C#N)cc3)C2)CC1", "Potency": "> 20 µM (inactive)"}, {"smiles": "COc1cccc(Nc2ncc3nc(-c4cccs4)c(=O)n(C[C@H]4CCCO4)c3n2)c1", "Potency": "> 4 µM (inactive)"}, {"smiles": "N#Cc1ccc(CN2CC3(CCN(C(=O)c4ccco4)CC3)C2)cc1", "Potency": "> 20 µM (inactive)"}, {"smiles": "O=C(c1cnccn1)N1CCC2(CC1)CCN(c1ncccn1)CC2", "Potency": "> 20 µM (inactive)"}, {"smiles": "O=C(c1ccco1)N1CCC2(CC1)CN(c1ncccn1)C2", "Potency": "> 20 µM (inactive)"}, {"smiles": "COc1cccc(Nc2ncc3nc(C)c(=O)n(C4CC4)c3n2)c1", "Potency": "> 20 µM (inactive)"}, {"smiles": "Cc1cnc(CNc2cc(-c3ccc(C(=O)N(C)C)cc3)ncn2)cn1", "Potency": "> 20 µM (inactive)"}, {"smiles": "CCNc1ncc2ncc(=O)n(C[C@H]3CCCO3)c2n1", "Potency": "> 20 µM (inactive)"}, {"smiles": "COC(=O)N1CCC2(CCCN(C(=O)Nc3ccc(OC)cc3)C2)CC1", "Potency": "> 20 µM (inactive)"}, {"smiles": "N#Cc1ccc(CN2CCC3(CCNCC3)CC2)cc1", "Potency": "> 20 µM (inactive)"}]}]}
